Screens: PubChem, National Center for Advancing Translational Sciences (NCATS)
In the library only some 19% were active in any assay of this set; here they are far more common.
DT40 TDP1 no CPT – qHTS for Inhibitors of human tyrosyl-DNA phosphodiesterase 1 (TDP1): qHTS in cells in absence of CPT; DT40 Tdp1-/- hTDP1 cells, no CPT, ATP luminescence, 48 h; Potency, µM (highest dose often 46.2 µM), inactives show at the top dose activity change, negative = growth inhibition, most hits filed as inhibitors; 420,000 compounds, 15% hits; AID 686978, 2013; note: potency is the fitted concentration of half-maximal effect; nearly all actives have a fitted effect of over 55% in size
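DT40 Tdp1-/-;hTDP1 cells, no CPT (DMSO vehicle only), 400 cells/well; compounds pin-transferred; ≥48 hr, 37 °C; CellTiter-Glo 30 min RT dark, luminescence read.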
IL-1B inflam inh – qHTS for Inhibitors of Inflammasome Signaling: IL-1-beta AlphaLISA Primary Screen. THP-1 LPS/ATP IL-1B secretion, AlphaLISA, 16 h; active compounds read low. activity change, % at 57.5 µM. 360,000 compounds, 4.7% hits. AID 743279, 2014; in the data active = activity change below about -50%; inconclusive = mostly about -30% to -49%
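THP-1 cells pretreated 1 hr with compounds (up to 57.5 uM final), then stimulated with LPS (250 ng/mL final) plus ATP (1.25 mM final); secreted IL-1B measured by AlphaLISA after 16 hr, decreased signal indicating inhibition.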
HT1080 IDH1KD tx – qHTS for induction of synthetic lethality in tumor cells producing 2HG: qHTS for the HT-1080-IDH1KD cell line; HT-1080 IDH1 knockdown viability, ATP luminescence, 48 h; Potency, µM (doses to about 46.1 µM), inactives show at the highest dose activity, negative = toxicity, most hits filed as cytotoxic; 360,000 compounds, 2% hits;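 note: potency is the fitted concentration of half-maximal effect; 0% = DMSO wells and -100% = cell-free medium wells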
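Assay cells: HT-1080 with IDH1 knockdown, 750 per well, RPMI/5% FBS. Exposure: 48 h at 37 °C following 2 h pre-incubation. Read: CellTiter-Glo luminescence; fitted concentration-response, curve class assigned.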
HT1080-NT tox – qHTS for induction of synthetic lethality in tumor cells producing 2HG: qHTS for the HT-1080-NT fibrosarcoma cell line; HT-1080-NT fibrosarcoma viability, CellTiter-Glo ATP luminescence, 48 h; Potency, µM (doses to about 46.1 µM), inactives show top-dose activity, negative = less viability, usual class: cytotoxic; 360,000 compounds, 1.6% hits; AID 686970, 2013;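 note: NT is the 2HG producing partner of a matched IDH1 knockdown line; potency is the fitted concentration of half-maximal effect; 0% = DMSO-treated cells and -100% = media-only wells without cells; nearly all actives have a fitted effect of over 55% in size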
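HT-1080-NT; 750 cells/well; 5% FBS RPMI; 48 h compound, 37 degrees C; CellTiter-Glo luminescence; curve fitting and curve-class assignment.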
TDP1 cell CPT – qHTS for Inhibitors of human tyrosyl-DNA phosphodiesterase 1 (TDP1): qHTS in cells in presence of CPT; chicken DT40 Tdp1-/-;hTDP1 cells + 20 nM CPT, ATP luminescence, 48 h; Potency, µM (titrated, usually from 46.2 µM), inactives show at the top dose activity change, negative = growth inhibition, hits mostly inhibitors; 420,000 compounds, 12% hits; note: potency is the fitted concentration of half-maximal effect; nearly all actives have a fitted effect of over 55% in size
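Chicken DT40 Tdp1-/- cells stably complemented with human TDP1 were seeded at 400 cells/well in medium containing 20 nM camptothecin, exposed to pin-transferred compounds, and grown at 37 °C for at least 48 hr. Viability was read as ATP luminescence.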
An asterisk follows results filed as active; ? = inconclusive; · = no result given; ! = not active in a repeat. Unless noted, calls come from the whole dose curve; as a rule, active = well fitted curve in the direction sought with a large enough effect; inconclusive = small, poorly fitted or top-dose-only effect, or another doubt; inactive = no such curve, though single readings can be large; an effect the other way counts as inactive or inconclusive. Unless noted, % is set by controls: 0 for no effect and ±100 for the full control effect.

SMILES | DT40 TDP1 no CPT | IL-1B inflam inh | HT1080 IDH1KD tx | HT1080-NT tox | TDP1 cell CPT
O=C(COC(=O)/C=C/c1ccccc1)NCc1ccco1 | -8% | 38 | 3% | -5% | -1%
COn1c(-c2ccccc2)nc2c1CCc1nonc1-2 | -14% | -27 | 10% | 8% | -8%
O=C(O)CCNc1cc(N2CCN(C(=O)c3ccco3)CC2)c2noc3c2c1C(=O)c1ccccc1-3 | -26% | -71* | ? | ? | -2%
COc1ccc(Cl)cc1NC(=O)CN(C)CC(=O)NCc1cccs1 | ? | -12 | -2% | 1% | ?
O=C(C1CCCCC1)N1CCN=C1SCc1cccnc1 | -29% | -25 | -6% | -2% | -4%
Cc1ccc(CNC(=O)CCSCc2cnn(-c3ccccc3)c2-n2cccc2)cc1 | 15µM* | · | · | · | 18µM*
Cc1ccc(OCc2cc(C(=O)N(C)Cc3cnn(-c4ccccc4C)c3)no2)cn1 | 18µM* | -9 | 21µM* | 18µM* | 12µM*
CCC(=O)N1CCc2cc(S(=O)(=O)CCC(=O)N3CCN(c4ccc(F)cc4)CC3)ccc21 | 23µM* | -14 | -7% | -4% | 21µM*
CCC(C)Sc1ccc(-c2nc3cc(C)ccn3c2NC2CCCCC2)cc1 (stereo not drawn) | 15µM* | -66*! | ? | 21µM* | 23µM*
CC1Cc2ccccc2N1C(=O)CSc1nnc2c(n1)[nH]c1ccccc12 (stereo not drawn) | 21µM* | 26 | -29% | ? | ?
COc1ccc(CCNC(=O)c2cc3c(-c4ccc(OC)c(OC)c4)nn(C)c3s2)cc1OC | 2.9µM* | · | · | · | 2.6µM*
Nc1nc(N)nc(Cc2ccccc2O)n1 | 22% | 15 | 3% | 0% | 6%
Cc1cc(C)cc(NC(=O)CCc2c(C)nn(-c3ccc(N4CCCCC4)nn3)c2C)c1 | ? | -17 | -1% | -7% | ?
CN1CCCC2(CCN(C(=O)c3cc(C(F)(F)F)cc(C(F)(F)F)c3)CC2)C1 | -30% | · | · | · | -4%
Cc1nc(CCNC(=O)Cc2ccccc2)cs1 | 0% | 1 | 14% | 9% | -2%
O=[N+]([O-])c1cc(C(F)(F)F)cc([N+](=O)[O-])c1NCCNC(=S)Nc1ccc(Cl)c(Cl)c1 | 21µM* | -80* | ? | 16µM* | ?
O=C(COC(=O)CCCN=C1NS(=O)(=O)c2ccccc21)NNC(=O)c1ccccc1 | -6% | 12 | -2% | -4% | -1%
Cc1cccc(NC(=O)c2cc3c([nH]c2=O)CC(c2ccccc2)CC3=O)c1 (stereo not drawn) | -19% | · | · | · | -29%
Cc1ccccc1Cn1nnc(-c2ccc(F)cc2)n1 | 24% | 24 | 2% | 12% | -25%
COc1cc(NC(=O)CSCc2cnn(-c3ccccc3)c2-n2cccc2)cc(OC)c1 | 15µM* | -9 | -22% | -4% | ?
Cc1cc(C)nc(Nc2n[nH]c(COc3cccc4ccccc34)n2)n1 | 3.3µM* | 3 | 1% | 3% | 2.9µM*
CSc1cccc(CN2CCC(CO)(Cc3cccc(C(F)(F)F)c3)CC2)c1 | 16µM* | -96* | 16µM* | 21µM* | ?
O=C(NCCCc1nc2ccccc2n1Cc1ccccc1Cl)C1CCCCC1 | 18µM* | · | · | · | 23µM*
COc1ccc2nc(C)cc(N/N=C/c3ccc(F)cc3)c2c1 | 0.92µM* | -99* | 4.6µM* | 2.9µM* | 1µM*
COc1ccc(C(NC(=O)C2CCN(Cc3ccc(Oc4ccccc4)cc3)CC2)c2ccccc2C)cn1 (stereo not drawn) | 18µM* | ? | ? | 16µM* | 21µM*
SMILES | DT40 TDP1 no CPT | IL-1B inflam inh | HT1080 IDH1KD tx | HT1080-NT tox | TDP1 cell CPT
COc1ccccc1CNC(=O)COC(=O)Cc1ccc(F)cc1 | -7% | 19 | 2% | -1% | 3%
COc1cc(C(=O)N/C(=C\c2cn(C)c3ccccc23)C(=O)NCCN2CCOCC2)cc(OC)c1OC | 7% | 29 | -2% | 2% | -4%
COc1ccc2c(c1)CCc1c(C(=O)Nc3c(C)nn(Cc4ccc(Cl)c(Cl)c4)c3C)noc1-2 | 13µM* | · | · | · | 12µM*
C[C@@H]1[C@H]2CCCC[C@H]2CN(C(=O)OC(C)(C)C)[C@@H]1c1cn(Cc2ccccc2)c2ccc(F)cc12 | 16µM* | 9 | -5% | 10% | ?
COc1ccc(NC(=O)CSc2nc(C3CC3)nc3ccccc23)c(OC)c1 | 23µM* | -59* | -22% | -1% | -20%
COc1ccccc1Cc1c(-c2ccco2)nc2c3ccccc3ccn12 | 16µM* | -2 | ? | ? | 23µM*
CCn1c(COc2ccc(=O)n(-c3ccccc3)n2)nnc1SCc1ccccc1C | ? | -8 | 0% | 0% | 16µM*
COc1ccc(/C=C2\SC(=S)N(CCCC(=O)N3CCOCC3)C2=O)cc1 | ? | -10 | -15% | -6% | ?
COc1ccc(CN2C(=O)CCC2(C)c2nnnn2-c2c(C)cccc2C)cc1OC (stereo not drawn) | 18µM* | 0 | 2% | 8% | 16µM*
Cc1nc(Sc2ccc(Br)cc2)c(C#N)c(C)c1[N+](=O)[O-] | 9.2µM* | -105* | ? | ? | 21µM*
CC(NC(=O)C1CCN(S(=O)(=O)c2ccc(F)cc2)CC1)c1ccccc1 (stereo not drawn) | -12% | · | · | · | ?
COc1cc(N=c2ssnc2Cl)cc(OC)c1 | 13µM* | ? | -2% | -21% | 10µM*
O=C(Nc1cccc2ccccc12)c1csc(COCCO)n1 | -45% | -3 | -25% | -28% | -58%
O=C1C(=O)c2c(ccc3ccccc23)-c2ccccc21 | 0.52µM* | -87* | 1.8µM* | 4.6µM* | 0.58µM*
